Experimental data taken from PubChem BioAssay.
Calls of active or inactive are those of the source. Unless noted, no rule for the calls is given here.

Legend:
[1] = HepG2 liver cancer cell viability effects, profiling panel, resazurin fluorescence, 24 h, PK04 Diversity Set (AID 1172); conditions: higher = more signal
[2] = basal S. cerevisiae growth modulation, no modifier, primary screen, OD600, strain BY4716, 24 h, basal condition (AID 1173); conditions: OD600, 24 h, higher = more signal, called active from +8 up or from −8 down
[3] = MM1S myeloma cell viability, profiling panel, resazurin fluorescence, basal, 24 h, PK04 Diversity Set (AID 1174); conditions: higher = more signal, called active from +8 up or from −8 down;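 also: MM1S multiple myeloma cell line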
[4] = biological target: Dihydroorotate dehydrogenase (quinone), mitochondrial (Plasmodium falciparum (isolate 3D7)) (UniProt Q08210); assay: PfDHODH enzyme inhibitors, primary screen, biochemical, C-terminal His tag, absorbance 600 nm (AID 1175); conditions: DCIP absorbance 600 nm, higher = more signal, called active from +8 up or from −8 down;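 also: recombinant parasite enzyme with a five histidine tag at its C terminus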
[5] = P. aeruginosa biofilm formation inhibitors, primary screen, strain PAO1, LB-PBS medium, absorbance 600 nm (AID 1176); conditions: P. aeruginosa PAO1 growth/biofilm, A600, 12 h; higher = more signal
[6] = S. cerevisiae RM11-1a growth modifiers, primary screen, strain RM11-1a, OD600, basal, 24 h (AID 1177); conditions: OD600, 24 h, higher = more signal, called active from +8 up or from −8 down;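 also: cultures grown under basal conditions with no added stressor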
[7] = E. coli acrAB mutant growth effects, primary screen, E. coli filamentation inducers, strain DRC39, OD650, 24 h (AID 1178); conditions: higher = more signal, called active from +8 up or from −8 down;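 also: growth measured as culture turbidity by optical density at 650 nm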
[8] = E. coli acrAB mutant growth effects, primary screen, E. coli filamentation inducers, strain DRC39, OD650, 48 h (AID 1179);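 also: screen aims at cell division blockers that make cells filament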; conditions: E. coli DRC39 delta-acrAB growth, higher = more signal, called active from +8 up or from −8 down
[9] = RPMI8226 myeloma cell viability, profiling panel, resazurin fluorescence, basal, 24 h, PK04 Diversity Set (AID 1180); conditions: higher = more signal;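 also: RPMI8826 multiple myeloma cell line at 5000 cells per well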
[10] = biological target: E3 ubiquitin-protein ligase XIAP (Homo sapiens) (UniProt P98170); assay: XIAP binders, primary screen, biophysical, small-molecule microarray, fluorescence 635 nm (AID 1181); conditions: small-molecule microarray binding, higher = more signal;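 also: score merges 667 nm emission and signal to noise over triplicate slides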
[11] = system: XIP peptide (Xip251-270) binding; assay: small-molecule binders of XIP peptide, primary screen, biochemical, small-molecule microarray, fluorescence 635/667 nm, 0.1 µg/mL protein (AID 1182); conditions: fluorescent protein binding, 635 nm, higher = more signal, called active from +8 up or from −8 down
XIP peptide (Xip251-270) = assay: small-molecule binders of XIP peptide, primary screen, biochemical, small-molecule microarray, fluorescence 635/667 nm, 0.5 µg/mL protein (AID 1183); conditions: small-molecule microarray binding, fluorescence 635 nm; higher = more signal
[12] = Plasmodium falciparum growth inhibition, primary screen, strain 3D7, DAPI fluorescence, 100 nL (AID 1184);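 also: parasites grown inside human red blood cells in medium with human serum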; conditions: P. falciparum 3D7 growth, 3 d, higher = more signal
[13] = biological target: Homeobox protein Hox-A13 (Mus musculus) (UniProt Q62424); assay: inhibitors of HoxA13-DNA binding, primary screen, biochemical, fluorescence polarization, labeled oligonucleotide (AID 1185); conditions: 15 min, higher = more signal, called active from +8 up or from −8 down
[14] = inhibitors of hydroxyurea-induced Chk1 phosphorylation, primary screen, imaging, HeLa, phospho-Chk1 antibody, percent positive cells (AID 1186); conditions: hydroxyurea-induced phospho-Chk1 immunofluorescence imaging, higher = more signal
[15] = inhibitors of hydroxyurea-induced Chk1 phosphorylation, primary screen, imaging, HeLa, phospho-Chk1 nuclear intensity (AID 1187); conditions: hydroxyurea-induced phospho-Chk1 immunofluorescence imaging, higher = more signal

Dihydroorotate dehydrogenase (quinone), mitochondrial (Plasmodium falciparum (isolate 3D7)), sequence (Q08210 whole entry, looked up): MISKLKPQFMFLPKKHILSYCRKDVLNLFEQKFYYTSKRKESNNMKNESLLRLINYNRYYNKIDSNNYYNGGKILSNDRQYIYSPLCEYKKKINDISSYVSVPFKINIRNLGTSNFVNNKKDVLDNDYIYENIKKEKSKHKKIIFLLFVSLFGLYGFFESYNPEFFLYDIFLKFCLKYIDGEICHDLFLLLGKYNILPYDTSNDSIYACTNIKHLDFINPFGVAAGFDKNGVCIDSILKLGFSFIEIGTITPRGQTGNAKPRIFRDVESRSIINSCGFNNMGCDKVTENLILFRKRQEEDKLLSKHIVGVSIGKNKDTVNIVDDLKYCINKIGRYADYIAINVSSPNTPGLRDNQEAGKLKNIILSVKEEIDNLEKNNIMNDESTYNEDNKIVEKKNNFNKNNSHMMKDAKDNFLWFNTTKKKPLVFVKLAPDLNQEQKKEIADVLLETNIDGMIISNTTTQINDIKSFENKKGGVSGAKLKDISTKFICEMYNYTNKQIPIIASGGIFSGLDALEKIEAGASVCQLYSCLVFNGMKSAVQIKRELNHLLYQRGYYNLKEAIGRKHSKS
E3 ubiquitin-protein ligase XIAP (Homo sapiens), sequence (P98170 whole entry, looked up): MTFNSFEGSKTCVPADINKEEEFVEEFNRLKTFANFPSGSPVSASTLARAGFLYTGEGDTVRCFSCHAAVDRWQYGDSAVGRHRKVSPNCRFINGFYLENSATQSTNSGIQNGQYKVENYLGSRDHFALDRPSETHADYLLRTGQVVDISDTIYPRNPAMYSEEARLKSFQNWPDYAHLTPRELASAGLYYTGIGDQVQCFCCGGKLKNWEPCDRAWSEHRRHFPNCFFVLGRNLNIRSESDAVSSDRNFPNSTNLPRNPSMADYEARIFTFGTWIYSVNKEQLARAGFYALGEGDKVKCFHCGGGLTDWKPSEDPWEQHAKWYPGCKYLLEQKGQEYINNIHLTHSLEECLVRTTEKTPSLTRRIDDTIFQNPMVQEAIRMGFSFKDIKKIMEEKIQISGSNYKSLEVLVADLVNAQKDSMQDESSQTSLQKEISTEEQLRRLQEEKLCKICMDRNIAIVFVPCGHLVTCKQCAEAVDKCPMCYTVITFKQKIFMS
Homeobox protein Hox-A13 (Mus musculus), sequence (Q62424 whole entry, looked up): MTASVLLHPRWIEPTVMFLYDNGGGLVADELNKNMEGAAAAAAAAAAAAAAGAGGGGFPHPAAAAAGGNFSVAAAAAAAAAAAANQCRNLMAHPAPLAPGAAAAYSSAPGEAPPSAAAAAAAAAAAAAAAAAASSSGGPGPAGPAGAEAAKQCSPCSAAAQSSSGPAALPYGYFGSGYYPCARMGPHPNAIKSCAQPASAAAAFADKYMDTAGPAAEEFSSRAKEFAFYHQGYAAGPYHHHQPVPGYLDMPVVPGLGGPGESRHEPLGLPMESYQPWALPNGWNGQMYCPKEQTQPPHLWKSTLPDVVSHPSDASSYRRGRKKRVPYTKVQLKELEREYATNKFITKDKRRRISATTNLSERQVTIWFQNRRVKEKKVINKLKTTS

Question: Which results are given for `O=C(O)[C@@H]1C[C@@H]2C(=O)N3CCC[C@H]3C(=O)N2[C@@H]1c1ccc(O)cc1`?
Answer: z-score [1]: -0.155; z-score [2]: -1.8 (inactive); z-score [3]: -0.695 (inactive); composite z-score [4]: -1.7 (inactive); z-score [5]: 1.03 (inactive); z-score [6]: -0.113 (inactive); z-score [7]: 0.437 (inactive); z-score [8]: -0.535 (inactive); z-score [9]: 0.16; composite z-score [10]: 0.0721; composite z-score [11]: 0.543 (inactive); composite z-score (XIP peptide (Xip251-270)): 0.906; z-score [12]: -1.37; z-score [13]: 1.66 (inactive); z-score [14]: 0.959 (inactive); z-score [15]: 1.08 (inactive)

Question: For `C=C[C@@H](CO)N(Cc1ccc(OC)cc1)S(=O)(=O)c1ccc(Br)cc1`, which z-score [1] is on record?
Answer: 1.04

Question: And the z-score [2]?
Answer: -5.71 (inactive)

Question: And the z-score [3]?
Answer: -0.495 (inactive)

Question: What about the composite z-score [4] of the same molecule?
Answer: -2.32 (inactive)

Question: And the z-score [5]?
Answer: -0.152 (inactive)

Question: What about the z-score [6] of the same molecule?
Answer: -1.99 (inactive)

Question: And the z-score [7]?
Answer: 1.66 (inactive)

Question: What about the z-score [8] of the same molecule?
Answer: 1.88 (inactive)

Question: And the z-score [9]?
Answer: -0.455

Question: And the composite z-score [10]?
Answer: -0.434

Question: What about the composite z-score [11] of the same molecule?
Answer: -0.798 (inactive)

Question: And the composite z-score (XIP peptide (Xip251-270))?
Answer: -0.315

Question: What about the z-score [12] of the same molecule?
Answer: -0.0153

Question: What about the z-score [13] of the same molecule?
Answer: -3.98 (inactive)

Question: What about the z-score [14] of the same molecule?
Answer: -0.289 (inactive)

Question: And the z-score [15]?
Answer: -0.157 (inactive)

Question: Which z-score [1] does the source give for `COC(=O)[C@]1(CCS(=O)(=O)c2ccccc2)N=C(c2ccc(OCCCO)cc2)O[C@@H]1c1ccccc1N=[N+]=[N-]` here?
Answer: -1.28

Question: And the z-score [2]?
Answer: 0.141 (inactive)

Question: What about the z-score [3] of the same molecule?
Answer: -3.19 (inactive)

Question: And the composite z-score [4]?
Answer: 1.02 (inactive)

Question: And the z-score [5]?
Answer: 0.963 (inactive)

Question: What about the z-score [6] of the same molecule?
Answer: 2.53 (inactive)

Question: What about the z-score [7] of the same molecule?
Answer: 0.548 (inactive)

Question: What about the z-score [8] of the same molecule?
Answer: -0.718 (inactive)

Question: What about the z-score [9] of the same molecule?
Answer: -2.26

Question: And the composite z-score [10]?
Answer: -0.0502

Question: And the composite z-score [11]?
Answer: 1.48 (inactive)

Question: And the composite z-score (XIP peptide (Xip251-270))?
Answer: 0.836

Question: What about the z-score [12] of the same molecule?
Answer: -2.36

Question: What about the z-score [13] of the same molecule?
Answer: -3.34 (inactive)

Question: And the z-score [14]?
Answer: -0.265 (inactive)

Question: What about the z-score [15] of the same molecule?
Answer: -0.364 (inactive)

Question: Which z-score [1] does the source give for `CCCCC(O)C1C=CC2C(=O)N(C)C(=O)C2N1N(c1ccccc1)c1ccccc1` (stereo not drawn) here?
Answer: -0.682

Question: And the z-score [2]?
Answer: 0.512 (inactive)

Question: What about the z-score [3] of the same molecule?
Answer: -1.65 (inactive)

Question: What about the composite z-score [4] of the same molecule?
Answer: -0.226 (inactive)

Question: And the z-score [5]?
Answer: 1.26 (inactive)

Question: What about the z-score [6] of the same molecule?
Answer: 0.46 (inactive)

Question: What about the z-score [7] of the same molecule?
Answer: -0.447 (inactive)

Question: What about the z-score [8] of the same molecule?
Answer: -0.251 (inactive)

Question: And the z-score [9]?
Answer: -1.05

Question: And the composite z-score [10]?
Answer: 0.001

Question: And the composite z-score [11]?
Answer: 0.289 (inactive)

Question: What about the composite z-score (XIP peptide (Xip251-270)) of the same molecule?
Answer: 0.771

Question: And the z-score [12]?
Answer: 1.01

Question: What about the z-score [13] of the same molecule?
Answer: -4.42 (inactive)

Question: What about the z-score [14] of the same molecule?
Answer: -0.0768 (inactive)

Question: What about the z-score [15] of the same molecule?
Answer: -0.691 (inactive)

Question: For `CC1CC/C=C\[C@H]2OC34C=CCN(c5ccc6ccccc6c5)C(=O)[C@H]3N(CCCO)C(=O)[C@@H]4C2C(=O)O1` (stereo partly drawn), which z-score [1] is on record?
Answer: -0.829

Question: And the z-score [2]?
Answer: 0.723 (inactive)

Question: And the z-score [3]?
Answer: -0.644 (inactive)

Question: What about the composite z-score [4] of the same molecule?
Answer: 0.676 (inactive)

Question: And the z-score [5]?
Answer: -0.829 (inactive)

Question: And the z-score [6]?
Answer: 0.822 (inactive)

Question: What about the z-score [7] of the same molecule?
Answer: -0.587 (inactive)

Question: What about the z-score [8] of the same molecule?
Answer: -0.723 (inactive)

Question: What about the z-score [9] of the same molecule?
Answer: 0.0719

Question: And the composite z-score [10]?
Answer: 0.275

Question: What about the composite z-score [11] of the same molecule?
Answer: -0.103 (inactive)

Question: And the composite z-score (XIP peptide (Xip251-270))?
Answer: 0.327

Question: And the z-score [12]?
Answer: 0.293

Question: And the z-score [13]?
Answer: -5.63 (inactive)

Question: And the z-score [14]?
Answer: 0.486 (inactive)

Question: And the z-score [15]?
Answer: 0.104 (inactive)

Question: Which z-score [1] does the source give for `Cc1ccc(S[C@]2(C(=O)NCc3ccccc3)CC(=O)N(C3CCCCC3)[C@@H]2c2ccc(CO)cc2I)cc1` here?
Answer: -0.636

Question: What about the z-score [2] of the same molecule?
Answer: -0.799 (inactive)

Question: And the z-score [3]?
Answer: -1.82 (inactive)

Question: What about the composite z-score [4] of the same molecule?
Answer: -0.11 (inactive)

Question: And the z-score [5]?
Answer: 0.82 (inactive)

Question: And the z-score [6]?
Answer: -0.505 (inactive)

Question: And the z-score [7]?
Answer: 0.509 (inactive)

Question: What about the z-score [8] of the same molecule?
Answer: 0.323 (inactive)

Question: What about the z-score [9] of the same molecule?
Answer: -2.24

Question: And the composite z-score [10]?
Answer: -0.0095

Question: And the composite z-score [11]?
Answer: 0.2 (inactive)

Question: What about the composite z-score (XIP peptide (Xip251-270)) of the same molecule?
Answer: 0.742

Question: And the z-score [12]?
Answer: -2.17

Question: What about the z-score [13] of the same molecule?
Answer: -2.37 (inactive)

Question: And the z-score [14]?
Answer: 0.355 (inactive)

Question: What about the z-score [15] of the same molecule?
Answer: 0.557 (inactive)

Question: Which results are given for `COc1ccc([Si](C)(C)[C@H]2[C@H](CC(=O)N3CCC[C@H]3CO)O[C@@]3(C(=O)N(Cc4ccc(N5CCOC5=O)cc4)c4ccccc43)[C@@H]2C)cc1`?
Answer: z-score [1]: -0.0717; z-score [2]: 0.686 (inactive); z-score [3]: -0.255 (inactive); composite z-score [4]: -2.97 (inactive); z-score [5]: 0.189 (inactive); z-score [6]: 1.35 (inactive); z-score [7]: 0.0286 (inactive); z-score [8]: -0.16 (inactive); z-score [9]: -0.404; composite z-score [10]: -0.0356; composite z-score [11]: 0.214 (inactive); composite z-score (XIP peptide (Xip251-270)): 0.719; z-score [12]: -0.738; z-score [13]: -3.99 (inactive); z-score [14]: 0.222 (inactive); z-score [15]: 0.0857 (inactive)

Question: Which results are given for `CCOC(=O)C1=CC[C@@H](c2ccccc2)N(S(=O)(=O)c2ccc(C)cc2)[C@H]1c1ccccc1`?
Answer: z-score [1]: -0.356; z-score [2]: 1.92 (inactive); z-score [3]: -0.564 (inactive); composite z-score [4]: 1.03 (inactive); z-score [5]: 0.85 (inactive); z-score [6]: 1.75 (inactive); z-score [7]: -0.544 (inactive); z-score [8]: -0.244 (inactive); z-score [9]: -1.33; composite z-score [10]: 0.0512; composite z-score [11]: 0.267 (inactive); composite z-score (XIP peptide (Xip251-270)): 0.528; z-score [12]: -1.67; z-score [13]: 0.268 (inactive); z-score [14]: 0.339 (inactive); z-score [15]: -1.24 (inactive)
